Laboratory results from the supplement of paper PMC12632987.

Biological target: T1, USP38, Q8NB14
T1 chain: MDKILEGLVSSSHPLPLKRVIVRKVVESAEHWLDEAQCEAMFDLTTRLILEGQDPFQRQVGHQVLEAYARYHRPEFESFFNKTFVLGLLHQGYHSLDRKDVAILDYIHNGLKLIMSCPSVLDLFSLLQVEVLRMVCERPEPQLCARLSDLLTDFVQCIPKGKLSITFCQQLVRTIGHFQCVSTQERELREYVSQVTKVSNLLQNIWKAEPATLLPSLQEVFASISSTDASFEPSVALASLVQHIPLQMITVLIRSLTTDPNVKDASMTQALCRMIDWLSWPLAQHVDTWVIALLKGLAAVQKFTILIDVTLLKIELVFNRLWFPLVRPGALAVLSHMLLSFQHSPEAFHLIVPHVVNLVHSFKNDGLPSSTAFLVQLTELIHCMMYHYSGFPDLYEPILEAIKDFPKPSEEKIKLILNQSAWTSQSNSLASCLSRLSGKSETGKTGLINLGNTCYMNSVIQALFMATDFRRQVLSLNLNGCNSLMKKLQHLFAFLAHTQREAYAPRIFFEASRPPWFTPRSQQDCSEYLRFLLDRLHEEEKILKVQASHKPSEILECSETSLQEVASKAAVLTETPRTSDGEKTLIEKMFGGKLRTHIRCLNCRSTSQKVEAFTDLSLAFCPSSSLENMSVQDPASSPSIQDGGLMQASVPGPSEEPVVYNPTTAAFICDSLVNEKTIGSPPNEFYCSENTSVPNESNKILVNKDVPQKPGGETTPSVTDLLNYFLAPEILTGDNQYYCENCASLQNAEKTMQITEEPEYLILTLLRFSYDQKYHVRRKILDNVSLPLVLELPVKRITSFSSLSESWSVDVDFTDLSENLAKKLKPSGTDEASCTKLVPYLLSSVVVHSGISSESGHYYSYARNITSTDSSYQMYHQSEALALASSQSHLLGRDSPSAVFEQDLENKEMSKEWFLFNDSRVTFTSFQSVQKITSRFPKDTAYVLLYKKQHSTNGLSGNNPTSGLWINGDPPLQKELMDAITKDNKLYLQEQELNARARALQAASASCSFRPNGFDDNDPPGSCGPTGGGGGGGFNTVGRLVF
Assay: median log2 fold change of GCK-ALFA target abundance (FLAG IP / Myc IP barcode read proportion) (log2 ratio); each designed protein is fused to an ALFA-tag nanobody in HEK293 cells to bring the named protein to FLAG-tagged glucokinase (GCK); Myc marks an untargeted standard; higher = target protein stabilised (more abundant)
Details: target protein: 3xFLAG-MCP-GCK-ALFA reporter; HEK293 landing pad (RPLP)
Method in brief: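 An ALFA-nanobody-fused binder library was recombined into HEK293 landing-pad cells and induced with 2 μg mL^−1 doxycycline. Cells were transfected with a plasmid expressing a FLAG-tagged target and a Myc-tagged standard. After 48 h, lysates underwent anti-FLAG and anti-Myc immunoprecipitation, and circular RNA barcodes were reverse transcribed, amplified and sequenced. Target abundance is the per-binder median log2 ratio of FLAG to Myc barcode read proportions. Barcodes needed ≥10^−7 proportion in both replicates, binders ≥3 barcodes per replicate, and a 10^−6 pseudocount was added; the two replicates were pooled.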

B1: usp_38_diff_out_16_109_165 (protein)
chain: SQDEEADRLLAEAAIANLKALAKEAKEELKKLKARGASPEVLAAYQKLADTAEAAAKAIEAALKAGKNLRETTDKQLDAVGAAAAAASALRRAEARERSA
  median log2 fold change: 0.0224

B2: usp_38_diff_out_15_91_163 (protein)
chain: MSSRTIATEGTLKRLKEDAELARELGLEETAKKAEEAAKLAEELLKLLKEREKAIKAGAPKEEIEKLRKEAKKKEKELNEKLSELVPDWAELELKRIEKE
  median log2 fold change: 0.082

B3: usp_38_diff_out_15_85_155 (protein)
chain: EAEELKREIEREIEEARRLLEEARALLADPAAPLAAIREVLDRAAEALGRAEALARELRRRFPEYREFVKKALEELDRLTDELERLAREAFEREADALAA
  median log2 fold change: 0.127

B4: usp_38_diff_out_15_85_156 (protein)
chain: EAEKLKEEIERKIKEAEKLLKEAKKLLADPKAPLEEIRKVLDKAAEALGEAEKLARELRRKFPEEREYVKEVLKRLDKLVDELEKLAREAFEREADALLA
  median log2 fold change: -0.0522

B5: usp_38_diff_out_16_109_170 (protein)
chain: SQDEEADRLLAEATIENLKALAEEAKERLKKLEAKGASAEVLKAYKDLAETAKKAAEEIKEALKKGENIRETTDKKWDEVGKAAAAASEARRAEARARSA
  median log2 fold change: 0.177

B6: usp_38_diff_out_16_109_169 (protein)
chain: SADEEADRLLAEAAIANFRALAEEARARLARLKARGASPAVLAAHQALADTAEAAAAEIEAALAAGENLRETTDRQWDAVGAAAAAASAALRAEARARSA
  median log2 fold change: -0.16

B7: usp_38_diff_out_16_109_168 (protein)
chain: SADEEADRLLAEAAIANFRALAADAEAELKRLEARGASPAVLKAYADLAAKAKEAAATIEAALAKGENLRETTDAQWDAVGAAAARASELRRAEARERSA
  median log2 fold change: 0.16

B8: usp_38_diff_out_15_85_154 (protein)
chain: EAEELKREIEEEIRRAEELLAEAEALLADPAAPLEEIEAVLDEAARALGRAEALARELRRRFPEYREYVKEVLERLDELTDRLLALETEAFERRAEEDLA
  median log2 fold change: -0.0616

B9: usp_38_diff_out_15_91_162 (protein)
chain: LESKLQAARGTADYAREMQERAEELGLEEEAALLQKVRDAAEELAKLYEELIALQKAGADQAEIDKVRKEAKKLLEELNKLISEAVPAAARILLKEQERE
  median log2 fold change: -0.243

B10: usp_38_diff_out_15_85_157 (protein)
chain: AAEALKAEIQAKIAEAKALLAEAKALLADPAAPLAEIEAVLDAAARALGQAQALARQLRREFPEQAAFVKAANAELDALTDELTALARAAFERRAEADLA
  median log2 fold change: 0.104

B11: usp_38_diff_out_16_109_166 (protein)
chain: SADEEADRLLAEAAIENFEKLAEEAKEELKKLKAKGASEEVLKAYEDLAKTAREAAEKIREALERGENLRETTREQWDKVGAKAAEASELRRAEARERSA
  median log2 fold change: 0.186

B12: usp_38_diff_out_16_109_167 (protein)
chain: SADEEAAKLLAEATIKELKALAKEAEERLKKLKAKGASEEVLAAEKKLADTAKKAAEEIEKALKKGENILETTNKKWDEVGAAAAEAAELRRAEARARSA
  median log2 fold change: 0.102

B13: usp_38_diff_out_15_91_164 (protein)
chain: MSSKTIATKGTRDYLKDAAAEAKELGLEETAKALEEAAALADQLLDLLEQLEKAEKEGADQAEIDKLRKEAKELDAKLNEKISELVPGLAELEQKRIERE
  median log2 fold change: 0.19

B14: usp_38_diff_out_15_91_159 (protein)
chain: LESKLEAARGVAAWAEEMAARARELGLEEEAALFEEVAAAARELAELLEKIIKLKKEGADPKEIEAARKEAKAAEARLNELLSRAVPAAARVLLAEQERE
  median log2 fold change: -0.149

B15: usp_38_diff_out_15_91_161 (protein)
chain: LESKLQAAEGTADYAKEMKAEAEKLGLEEQAKKLQEVADAAKKLAELYKKLIKLEKEGAPKEEIEKVRKEAKKLEEELNKLISEAVPYMAEILLKKQEKE
  median log2 fold change: -0.0204

B16: usp_38_diff_out_15_91_160 (protein)
chain: LESKLQAAKGTADWAKEMREEAEELGLEEEAALLEEVRKLAEELAKLLEELIKLEKEGAPQEEIDKLRKEAKEKEKELNEAISKAVPAAARILLARQEKE
  median log2 fold change: 0.0652
